From PubChem BioAssay
Only a selection was taken, and hits are over-represented in it overall.
Pf apPOL inh: Pf-apPOL DNA polymerase inhibition; Recombinant Pf-apPOL, molecular beacon fluorescence, 1.5 h; 210,000 compounds, 0.25% hits; inhibition, % at 10 µM; AID 1794808
mHTT-CaM PPI inh: inhibitors of human mutant huntingtin-calmodulin interaction; inhibition, % at 15 µM; AID 1671202; AlphaScreen His-mHTT/GST-CaM binding, luminescence; 190,000 compounds, 3.6% hits;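 further: 0% = both proteins with DMSO and 100% = one protein alone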
Active calls of the source: *; i = inactive; . = not tested or not shown; + = active, no number. No stated cut-off is given here; in the data, active means inhibition above about 50%; inactive means the rest.

SMILES | Pf apPOL inh | mHTT-CaM PPI inh
COc1ccc(NC(=O)C2CC(=O)N(CCc3c[nH]c4ccc(Cl)cc34)C2)cc1 (stereo unspecified) | -5 | 87*
O=C(NCC(O)(c1ccccc1)C(F)(F)F)c1ccsc1 (stereo unspecified) | -9 | -18
O=S(=O)(Nc1ccc2c(c1)OC1(CCCC1)O2)c1ccc2c(c1)Cc1ccccc1-2 | . | 63*
Cc1onc(-c2c(Cl)cccc2Cl)c1C(=O)Nc1nc2ccc([N+](=O)[O-])cc2s1 | -22 | 85*
CCNC(=O)c1c(NC(=O)c2ccccc2)sc2c1CCCC2 | 1 | -12
O=C(Nc1nc2c(s1)CCC2)C1CCCN1S(=O)(=O)c1ccc(F)cc1 (stereo unspecified) | 0 | 3
CC(C)Oc1ccc(C(=O)Nc2cc(-c3nc4ncccc4o3)ccc2Cl)cc1 | -7 | 6
O=C(Nc1ccc(N2CCN(Cc3ccc(F)cc3F)CC2)nc1)c1cccs1 | -8 | 0
COc1ccc(CCNc2oc(COc3ccccc3C)nc2C#N)cc1 | -3 | 52*
N#Cc1cccc(-c2cn3c(n2)N(C(=O)c2ccccc2)CCC3)c1 | 0 | 8
COc1cccc2sc(NC(=O)Cc3ccc(Cl)s3)nc12 | 1 | -10
CCc1ccc(C(=O)N2CCC(n3c(-c4ccco4)nc4cccnc43)C2)cc1 (stereo unspecified) | 0 | 76*
O=C(Nc1c2c(nn1-c1ccc([N+](=O)[O-])cc1)CSC2)c1cccc(C(F)(F)F)c1 | 6 | 57*
Cc1ccc(S(=O)(=O)N=Cc2ccc(F)cc2)cc1 | 0 | 23
COc1ccc(C2CC(c3ccccc3)=NN2C(=O)CN2CCOCC2)cc1 (stereo unspecified) | -6 | 27
Cc1c(C)n(CC(O)CNCCCO)c2ccccc12 (stereo unspecified) | 3 | 15
CC1(C)C(C=C(Cl)Cl)C1C(=O)Nc1ccc(Br)cc1 (stereo unspecified) | 0 | 53*
Cc1ccc(S(=O)(=O)c2nc(N)sc2Cl)cc1 | 43 | 9
Cc1nc(C)c(Cc2ccc(Cl)cc2)c(N2CCN(S(C)(=O)=O)CC2)n1 | -3 | 22
CC1(C)CC(=O)C2=C(C1)OC(N)=C(C#N)C2c1ccc(F)cc1 (stereo unspecified) | -6 | 4
COc1ccc(CC(=O)Nc2c(C)cccc2C)cc1 | -4 | -8
NC(CO)CSCc1ccccc1 (stereo unspecified) | 6 | .
O=C(O)C1CC(=O)N(Cc2ccc(Cl)cc2)C(=Nc2ccc(Cl)cc2)S1 (stereo unspecified) | -13 | 27
O=C(CSc1nc(-c2ccccc2)cc(-c2ccccc2)n1)N=C1NC(=O)CS1 | 8 | 61*
Cc1ccc(C)n1-c1ccc(Br)cc1 | -6 | .
SMILES | Pf apPOL inh | mHTT-CaM PPI inh
CCCC1c2cccn2CCN1C(=O)Nc1ccc(F)cc1 (stereo unspecified) | -5 | 9
CC1=C/C(=C\c2ccc(-c3ccccc3[N+](=O)[O-])o2)C(=O)O1 | 0 | 51*
Cc1cccc(-c2nc(C3CCN(C(=O)Cc4cccc(F)c4)CC3)no2)c1 | 0 | 20
CN1/C(=C\Sc2ccccc2[N+](=O)[O-])C(C)(C)c2ccccc21 | 1 | 76*
N#Cc1cnc2ccccc2c1N1CCC(C(=O)NCc2ccc(F)cc2)CC1 | 1 | -9
CC1=NN(c2ccc(Br)cc2)C(=O)/C1=C/c1ccc(-c2cccc([N+](=O)[O-])c2)o1 | -8 | 9
COc1cc(/C=C(\C#N)c2nn(CCO)c(N)c2C#N)cc2c1OCO2 | -4 | 1
O=C(O)CC1=C(Nc2ccccc2)C(=O)N(c2ccccc2)C1c1ccccc1 (stereo unspecified) | 3 | 18
CCOc1cc(/C=C2\C(=O)ON=C2C)cc(Cl)c1OCc1ccc(C)cc1 | 4 | 71*
N/C(=N\OS(=O)(=O)c1ccccc1)c1ccccn1 | 1 | i
COc1ccc(-c2csc(Nc3ccc(C)cn3)n2)cc1 | -1 | 10
C=CCc1c(C)nc(-c2ccccc2)nc1NN | -8 | 4
NS(=O)(=O)c1ccc(NC(=O)CN2CC(=O)Oc3ccccc32)cc1 | -166 | 98*
CSc1cccc2sc(N(Cc3ccco3)C(=O)c3ccc(C#N)cc3)nc12 | 16 | 5
Cc1ccc(-n2nc(C)c3sc(N4CCCN(C(=O)c5cccc(C)c5)CC4)nc32)cc1 | 2 | 37
CCCN1CCc2nc(Nc3ccccc3OC)ncc2C1 | 96* | 1
O=C(O)CN1C(=O)C(=Cc2ccc(-c3cccc4c3C(=O)c3ccccc3C4=O)o2)SC1=S | 95* | 39
CC/C(=C\c1ccccc1)c1cccc2oc3ccccc3c12 | 1 | -12
CCc1[nH]nc(-c2ccc(F)c(F)c2)c1NC(=O)COC | -3 | 97*
COc1ccc(CNC(=O)c2cc3c(n2C)CCN(Cc2cccc(F)c2)C3)cc1 | -4 | 28
